Measurements taken from PubChem BioAssay (NCATS).
Records with an inconclusive call do not appear. The source made the active and inactive calls. Calls follow the shape of the dose curve; as a rule, active = well fitted cell-killing curve with a large enough effect; inconclusive = small, poorly fitted or top-dose-only effect, or effect the other way; inactive = no such curve, though single readings can be large or run the other way.

Experiment: Viability qHTS for spleen associated tyrosine kinase inhibitor (SYKi) naive MV4-11 cells (AID 1963823); also: nearly all actives have a fitted effect of over 40% in size
Settings: MV4-11 AML viability, CellTiter-Glo luminescence, 72 h; series mostly up to 45 µM; viability (% of control): at the top concentration
How it was run: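 qHTS, SYK inhibitor-naive MV4-11; 500 cells/well; 72 hr compound exposure, 37 C; CellTiter-Glo added, 10 min RT; luminescence read.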
Potency is read from the fitted curve at half-maximal effect.

Row | SMILES | viability (% of control) | Potency
1 | CCn1c(=O)c2cc(C(N)=O)c(N)nc2n(C2CC2)c1=O | 77.1% (inactive) | 
2 | Cc1nc2ccc(CN(C)c3ccc(C(=O)NC(CCC(=O)O)C(=O)O)s3)cc2c(=O)[nH]1 (stereo not drawn) |  | 0.0065 µM (active)
3 | CC1=C2C(=O)C=C(CO)C2[C@H]2OC(=O)[C@H](C)[C@@H]2[C@@H](OC(=O)Cc2ccc(O)cc2)C1 (stereo partly drawn) | 74.2% [at 17.3 µM] (inactive) | 
4 | C/C=C/C=C/C(O)=C1/C(=O)[C@]2(C)C(=O)[C@@](C)(O)[C@H]1[C@H]([C@@]1(C)OC(=O)C(C)=C1O)[C@H]2C(=O)CC/C=C/C | 74.5% [at 17.3 µM] (inactive) | 
5 | C=C1[C@@H]2[C@H]3OC(=O)C(=C)[C@@H]3CC[C@@](C)(O)[C@@H]2C[C@@H]1O[C@@H]1O[C@H](CO)[C@@H](O)[C@H](O)[C@H]1O | 80.4% [at 17.3 µM] (inactive) | 
6 | CSc1ccc(C(=O)N[C@@H]2CCCC[C@@H]2NC(=O)CNC(=O)c2cc(C(F)(F)F)ccc2NC(=O)NC(C)C)cc1 | 50.2% (inactive) | 
7 | C/C=C/C=C/C=C/C(=O)O[C@@H]1C=C(CO)C(O)(C(=O)O)[C@@]2(C)CCCC(C)(C)[C@H]12 (stereo partly drawn) | 55% [at 17.3 µM] (inactive) | 
8 | CC(=O)SC[C@@H](Cc1ccccc1)C(=O)NCC(=O)OCc1ccccc1 | 79.6% (inactive) | 
9 | CC(O)C(O)/C=C/C=C/C(=O)O[C@@H]1C=C(C(=O)O)[C@](O)(CO)[C@@]2(C)CCCC(C)(C)[C@H]12 (stereo partly drawn) | 85.4% [at 17.3 µM] (inactive) | 
10 | C[C@@]1(F)[C@H](O)[C@@H](CO)O[C@H]1n1ccc(N)nc1=O | 76% (inactive) | 
11 | O=C(O)c1cc(-c2c(-c3ccccc3)nn3ccccc23)n[nH]c1=O | 73.1% (inactive) | 
12 | C[C@@H]1CC[C@@]23CC[C@]4(C)[C@@](C=CC5[C@@]6(C)CC[C@H](O)C(C)(C)C6CC[C@]54C)(OC2=O)C3[C@H]1C (stereo partly drawn) | 47.6% [at 17.3 µM] (inactive) | 
13 | CC(=O)C1CCC(=O)N1Cc1ccccc1 (stereo not drawn) | 78.7% (inactive) | 
14 | CC1=CC2/C=C(\C)CCC(O)C(=O)C(O)CC(=O)C23C(=O)NC(CC(C)C)C3C1C (stereo not drawn) |  | 10 µM (active)
15 | CC(O)CCc1ccc(O[C@@H]2O[C@H](CO)[C@@H](O)[C@H](O)[C@H]2O)cc1 (stereo partly drawn) | 110% (inactive) | 
16 | CC(C)(OC1OC(CO)C(O)C(O)C1O)C1CCC(O)(CO)C2CC(=O)C(C)(O)C2C1 (stereo not drawn) | 78.8% [at 17.3 µM] (inactive) | 
17 | CC(=O)OC[C@@]12C(=O)C[C@@H](C)[C@]3(C[C@@H](c4ccoc4)O[C@H]3OC(C)=O)[C@H]1CCC[C@]21CO1 | 71.9% [at 17.3 µM] (inactive) | 
18 | COc1ccc(CNC(=O)c2sc3nc(C)cc(C)c3c2N)cc1 | 74.2% (inactive) | 
19 | CC(=O)c1ccc(O[C@@H]2O[C@H](CO[C@@H]3OC[C@@H](O)[C@H](O)[C@H]3O)[C@@H](O)[C@H](O)[C@H]2O)cc1 | 95.9% [at 17.3 µM] (inactive) | 
20 | C/C=C(\C)C(=O)O[C@H]1[C@H](O)[C@]2(COC(C)=O)[C@H](O)C[C@]3(C)C(=CCC4[C@@]5(C)CC[C@H](O[C@@H]6O[C@H](C(=O)O)[C@@H](O[C@@H]7O[C@H](CO)[C@@H](O)[C@H](O)[C@H]7O)[C@H](O)[C@H]6O[C@@H]6O[C@H](CO)[C@@H](O)[C@H](O)[C@H]6O)[C@](C)(CO)C5CC[C@]43C)[C@@H]2CC1(C)C (stereo partly drawn) | 88% [at 9.25 µM] (inactive) | 
21 | CC1(C)CC[C@]2(C(=O)O[C@@H]3O[C@H](CO)[C@@H](O)[C@H](O)[C@H]3O)CC[C@]3(C)C(=CCC4[C@@]5(C)C[C@@H](O)[C@H](O)C(C)(C)C5CC[C@]43C)C2[C@@H]1O (stereo partly drawn) | 65.1% [at 17.3 µM] (inactive) | 
22 | COCCN(C)Cc1ccc2nc3sc(C(=O)N(C)C4CCCCC4)cn3c2c1 | 71.8% (inactive) | 
23 | C=C1C[C@]23C[C@H]1CC[C@H]2[C@]1(C)CC[C@H](O)[C@@](C)(C(=O)O)[C@H]1[C@@H]3C(=O)O | 55.5% (inactive) | 
24 | O=C1NC(Cc2c[nH]c3ccccc23)C(=O)NC1Cc1cnc[nH]1 (stereo not drawn) | 68.3% (inactive) | 
25 | CC1(C)CC[C@]23CO[C@@]4(CCC5[C@@]6(C)CC[C@H](O[C@@H]7OC[C@H](O[C@@H]8O[C@H](CO)[C@@H](O)[C@H](O)[C@H]8O)[C@H](O)[C@H]7O[C@@H]7O[C@H](CO)[C@@H](O[C@@H]8O[C@H](CO)[C@@H](O)[C@H](O)[C@H]8O)[C@H](O)[C@H]7O)[C@@](C)(CO)C6CC[C@@]5(C)[C@]4(C)C[C@H]2OC2OCC(O)C(O)C2O)C3C1 (stereo partly drawn) |  | 1.95 µM (active)
26 | CC(C)C[C@H](CC(=O)NO)C(=O)N[C@@H](Cc1ccc2ccccc2c1)C(=O)N[C@@H](C)C(=O)NCCN | 82.2% (inactive) | 
27 | O=C(Cn1ccnc1[N+](=O)[O-])NCc1ccccc1 | 95.1% (inactive) | 
28 | CC(C)c1c(NC(=O)Nc2ccc(Cl)cc2)c(=O)n(-c2ccccc2)n1C | 61.4% (inactive) | 
